Out of some 290,000 compounds screened, about 3,000 (1%) were called active. This is one part of a sample in which actives are shown more often than they occur. Values without a mark were called inactive. Cut-off read from the data, not from the text of the source: active = inhibition mostly above about 36% (no sharp cut-off); inactive = mostly below about 34%.

These results are taken from PubChem BioAssay AID1578 (Sanford-Burnham Center for Chemical Genomics, 2009).

The nature of the test: NOD1 signaling inhibitors, primary screen, cell-based, luminescence, uHTS (AID 1578).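 Note: HEK-293T reporter cells stimulated with the NOD1 agonist gamma-tri-DAP.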 Conditions: NOD1-driven NF-kB luciferase reporter cells, at 4 µM, active compounds read high. A general note: In a reporter assay the amount or activity of a reporter protein is the signal.
Broadly, the inhibition is the drop in the measured response relative to a control, in per cent. As for `CCOC(=O)N1CCN(S(=O)(=O)c2cc(Br)cnc2N)CC1`, the inhibition is 10.4%.
Under `Cc1noc2ncnc(N3CCN(c4ccc(F)cc4)CC3)c12` stands -41.6%; under `COc1cc(-c2noc(C)c2-c2ccc(N(C)C)nc2)cc(OC)c1OC`, 62% (active).
Under `CCOC(=O)C1=C(C)N=C2c3ccccc3C(=O)C2C1c1ccc(C)cc1` (stereo unspecified) stands 44.1%.
Under `CC(C)(C)NC(=O)CN(Cc1ccc2c(c1)OCO2)C(=O)CNC(=O)c1cccs1` stands -12.6%.
On to `COc1ccc(-c2cc(C)no2)cc1S(=O)(=O)NCCCN1CCN(c2ccccc2)CC1`, for which the inhibition was -7.4%.
Under `CN(c1ncnc(N)c1[N+](=O)[O-])C1CCS(=O)(=O)C1` (stereo unspecified) stands 58% (active); under `N#CC(=C1N=c2ccccc2=N1)c1c(O)[nH]c2ccccc12`, 20%.
Under `CCCCNC(=O)CCn1c(=O)c2ccccc2n(CC(=O)N2CC(C)CC(C)C2)c1=O` (stereo unspecified) stands 21.3%; under `CCOc1ccc(NC(=O)CSc2nnc(N)s2)c([N+](=O)[O-])c1`, -24.6%; under `O=C(CCl)N(Cc1cccc([N+](=O)[O-])c1)c1cccc(Cl)c1`, 101% (active).
The figure for `COc1ccc(OC)c(S(=O)(=O)Nc2ccc(OCC(=O)O)cc2)c1` is 2.7%; for `Cc1ccc(C(=O)CSc2nc(C)cc(=O)[nH]2)cc1` it is -3.4%.
Regarding `O=CNCc1nc2ccccc2n1CCc1ccccc1`, the inhibition was 66% (active).
Under `CC(C)c1ccc(C(O)c2nc3ccccc3n2C)cc1` (stereo unspecified) stands 76.4% (active); under `CCOC(=O)c1ccc(N2C(=O)c3n[nH]c(C)c3C2c2cccnc2)cc1` (stereo unspecified), 9.9%.
The figure for `CCOC(=O)Cc1cc(=O)n2[nH]cc(-c3cccc(Br)c3)c2n1` is 27.2%.
The figure for `O=C(CCl)Nc1cccc(-c2cnc3ccccc3n2)c1` is 104% (active).
Consider `CCCCc1nc2ccc(S(=O)(=O)O)cc2[nH]1`, for which the inhibition is 7.8%.
Under `COc1ccccc1NC(=O)CCc1nnc2ccc(N3CCN(C)CC3)nn12` stands -20.3%; under `Cc1nc(N)ncc1-c1ccc2c(c1)OCO2`, 2.9%; under `O=C(Nc1ccccc1)C1COc2ccccc2O1` (stereo unspecified), -21.9%.
Under `COc1cc(C(=O)OCC(=O)Nc2ccc(F)cc2F)cc(OC)c1OC` stands 3.5%.
The figure for `CCOC(=O)Cn1nc(-c2ccccc2)c2ccccc2c1=O` is -6.3%; for `CC(=O)c1cccc(NC(=O)c2ccc(N(Cc3ccccc3C)S(C)(=O)=O)cc2)c1` it is 6.4%.
For the compound `CC(=O)N[C@@H](C)C(=O)N1CCN(S(=O)(=O)c2ccc(Cl)cc2)CC1`, the inhibition was -26%.
Consider `CCOc1ccc(CCNC(=O)C2CCC(=O)N2C2CCCCC2)cc1OCC` (stereo unspecified), for which the inhibition is 6%.
In the case of `CC(=O)Nc1cc(-c2ccc(Cl)cc2)nn1-c1ccccc1`, the inhibition was -11.7%.
The figure for `O/N=C\c1ccccc1Oc1ccc(F)cc1` is 8%; for `O=C(CSc1nnc(-c2ccccc2Br)o1)Nc1cccc2ccccc12` it is -22.5%.
Take `O=C(N/N=C/c1ccc([N+](=O)[O-])o1)c1cc2c(ccc3ccccc32)o1`: the inhibition is 41.1%.
The figure for `COc1ccc(S(=O)(=O)NCc2ccc(C(=O)O)cc2)cc1` is 40.7% (active).
Under `O=C(Nc1cccc(-c2nnc(-c3ccccc3)o2)c1)C1CC1` stands 2.9%; under `O=C(Cn1c(=O)[nH]c2ccccc2c1=O)Nc1cccnc1`, -10.3%; under `COc1cc(NC(=O)CSc2nccc(=O)[nH]2)c(C)cc1[N+](=O)[O-]`, -24.5%.
As to `O=C(N/N=C(/c1ccccc1)c1ccncc1)c1ccc2c(c1)OCO2`, the inhibition was -26.7%.
`CCCNC(=O)C(=O)NCC1CCCN1CC` (stereo unspecified): the inhibition is -18.5%.
Under `CS(=O)(=O)c1cnc(-c2ccccc2)nc1-c1ccccc1Cl` stands 23.1%.
On to `COc1ccc(-c2cn(-c3ccccc3)c(=S)[nH]2)cc1OC`, for which the inhibition is -4.4%.
Under `O=C(O)c1ccc2c(=O)n3c(nc2c1)/C(=C/c1ccccc1Br)CC3` stands -85.4%; under `CC(=O)Nc1ccc(NC(=O)[C@@H](NC(=O)N2C[C@H]3C[C@@H](C2)c2cccc(=O)n2C3)C(C)C)cc1`, -3.2%.
The figure for `Cc1ccc(C2N(c3cccc(Cl)c3)C(=O)N3CCCN23)cc1` (stereo unspecified) is 4.2%.
The figure for `COc1ccc(-c2cc(-c3ccccc3)nc(Cl)n2)cc1OC` is 12%; for `O=C(Nc1ccc(Cl)cc1)N(Cc1nc2ccccc2c(=O)[nH]1)Cc1cccs1` it is 99.1% (active).
Turning to `Cc1cccc2c(=O)c(C(=O)NCCc3ccccc3)c[nH]c12`, the inhibition was -28.3%.
The figure for `COc1ccc(OC)c(/C=C/C(=O)N2C(=O)c3cccc(N)c3C2=O)c1` is 88.6% (active).
The figure for `Cc1ccc(S(=O)(=O)Cc2ccc(C(=O)N3CCN(c4cccc(C)c4C)CC3)o2)cc1` is 27.1%.
The figure for `CCOC(=O)CNC(=O)C1Cc2ccccc2CN1S(=O)(=O)c1cccs1` (stereo unspecified) is -33%.
For `CC(NC(=O)c1cnc2ccccc2n1)c1ccccc1` (stereo unspecified), the inhibition is 78.3% (active).
Under `CCOC(=O)C1=C(C)NC(=O)NC1c1c(OC)ccc2ccccc12` (stereo unspecified) stands -31.2%; under `O=C(NC(=S)Nc1cccc2cnccc12)c1ccccc1`, 80.9% (active).
In the case of `COc1ccc(N=C2SC(C(=O)Nc3ccc(OC)cc3)CC(=O)N2CCN2CCOCC2)cc1` (stereo unspecified), the inhibition is -18.8%.
The figure for `COc1ccc(Br)cc1CNC(=O)CN1C(=O)C(c2ccccc2)Oc2cccnc21` (stereo unspecified) is 18.1%; for `CC(=O)Nc1nc(C)c(-c2csc(Nc3cccc(C(C)=O)c3)n2)s1` it is 3.5%.
Under `COc1ccccc1CCNC(=O)c1ccoc1C` stands -33.7%; under `O=S(=O)(Nc1ccc2c(c1)CCC2)c1cccs1`, 11.6%; under `CC1(C)CCSC(/C=C/c2ccccc2)=N1`, 73.3% (active).
Under `COc1ccc(NC(=O)CSc2nc(N)c(NC(=O)c3cccs3)c(=O)[nH]2)cc1` stands -4.6%.
For `COc1ccc(-c2nsc3c(N4CCCC4)ncnc23)cc1`, the inhibition is 37.5%.
The figure for `CC(C)(C)C(=O)NC(NC(=S)Nc1sc2c(c1C#N)CCCC2)C(Cl)(Cl)Cl` (stereo unspecified) is 46.4%; for `O=C(Nc1nnc(S(=O)(=O)N2CCCCC2)s1)c1ccc(Cl)cc1` it is 37.5%.
With `O=C(NC1CCCc2c1cnn2-c1ccccc1F)c1ccccn1` (stereo unspecified), the inhibition is 20.6%.
On to `CCOC(=O)N1CCN(C(=O)CSCC(=O)Nc2nc(-c3ccc(C)cc3)cs2)CC1`, for which the inhibition is 13.3%.
Under `CCc1ccc(C2=NNC(=Nc3cccc(S(=O)(=O)N(C)C)c3)SC2)cc1` stands 72.3% (active); under `O=C(CSc1nc(-c2ccccc2)c(-c2ccccc2)[nH]1)Nc1ccc2c(c1)OCO2`, -5.7%.
Take `CC(=O)N(C(C)=O)S(=O)(=O)c1ccc(N=NN2CCOCC2)cc1`: the inhibition was -25.7%.
